PubChem BioAssay (NCI)
This is part of a sample that, as a whole, favours compounds with a hit. Of some 83,000 tested, about 20% had one in any assay.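 Results are percent growth after 48 hours of single-concentration exposure. 100 means growth as in untreated cells, lower positive values show inhibition; negative values down to -100 show cell death.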 Activity calls are given as the source filed them. Rule for the calls: active = growth percent below 10; inactive = the rest.

Columns and labels:
Assay in all cases: NCI-60 one-dose screen, 48 h (100 = growth as untreated, 0 = no growth, -100 = all killed)
Conditions in all cases: 10 µM unless noted
HT29 colon = test system: HT29 colon
SNB-75 CNS = test system: SNB-75 CNS
SNB-19 CNS = test system: SNB-19 CNS
U251 CNS = test system: U251 CNS
PC-3 prostate = test system: PC-3 prostate
SK-MEL-5 melanoma = test system: SK-MEL-5 melanoma
UACC-62 melanoma = test system: UACC-62 melanoma
LOX IMVI melanoma = test system: LOX IMVI melanoma
SK-MEL-28 melanoma = test system: SK-MEL-28 melanoma
SK-MEL-2 melanoma = test system: SK-MEL-2 melanoma
EKVX NSCLC = test system: EKVX NSCLC
SN12C renal = test system: SN12C renal
UO-31 renal = test system: UO-31 renal
ACHN renal = test system: ACHN renal
A498 renal = test system: A498 renal
CCRF-CEM leukemia = test system: CCRF-CEM leukemia
MOLT-4 leukemia = test system: MOLT-4 leukemia
TK-10 renal = test system: TK-10 renal
CAKI-1 renal = test system: CAKI-1 renal

Measured: growth

O=C(CC1(O)C(=O)Nc2ccc(Br)cc21)c1ccc(Cl)cc1 (stereo not drawn)
inactive: HT29 colon 97.8% | SNB-75 CNS 81.8% | SNB-19 CNS 107% | U251 CNS 94.6% | PC-3 prostate 81.6% | SK-MEL-5 melanoma 96.8% | UACC-62 melanoma 98.1% | LOX IMVI melanoma 99.3% | SK-MEL-28 melanoma 120% | SK-MEL-2 melanoma 97.2% | EKVX NSCLC 93.8% | SN12C renal 102% | UO-31 renal 75.9% | ACHN renal 113% | A498 renal 97.7% | CCRF-CEM leukemia 103% | MOLT-4 leukemia 101%

O=C(CCl)n1nnnc1Cc1ccccc1
inactive: HT29 colon 95.6% | SNB-75 CNS 84.9% | SNB-19 CNS 96.4% | U251 CNS 90.3% | PC-3 prostate 94.7% | SK-MEL-5 melanoma 109% | UACC-62 melanoma 89.5% | LOX IMVI melanoma 87% | SK-MEL-2 melanoma 86.9% | EKVX NSCLC 105% | SN12C renal 92.2% | UO-31 renal 74.3% | TK-10 renal 88.1% | ACHN renal 95.1% | CAKI-1 renal 92.4% | A498 renal 109% | CCRF-CEM leukemia 86.3% | MOLT-4 leukemia 94.2%

Cc1ccc(-c2nc3nc(-c4ccccc4)nc(N4CCCNCC4)c3o2)cc1
active: HT29 colon -86.1% | SNB-75 CNS -59.8% | U251 CNS -84.9% | PC-3 prostate -88.9% | SK-MEL-5 melanoma -57.3% | UACC-62 melanoma -81.4% | LOX IMVI melanoma -89.8% | SK-MEL-28 melanoma -89.3% | SK-MEL-2 melanoma -2.85% | SN12C renal -87.9% | UO-31 renal -98.1% | TK-10 renal -60% | CAKI-1 renal -9.04% | CCRF-CEM leukemia -75.8% | MOLT-4 leukemia -68.1%
inactive: SNB-19 CNS 25.9% | EKVX NSCLC 39% | A498 renal 98.4%

O=c1oc2c(Br)cc(Br)cc2cc1-c1cc(-c2ccc(-c3cc(-c4cc5cc(Br)cc(Br)c5oc4=O)nc(-c4cc5cc(Br)cc(Br)c5oc4=O)c3)cc2)cc(-c2cc3cc(Br)cc(Br)c3oc2=O)n1
inactive: SNB-75 CNS 105% | SNB-19 CNS 101% | U251 CNS 107% | PC-3 prostate 97.5% | SK-MEL-5 melanoma 108% | UACC-62 melanoma 102% | LOX IMVI melanoma 99.5% | SK-MEL-28 melanoma 112% | SK-MEL-2 melanoma 101% | EKVX NSCLC 105% | SN12C renal 107% | UO-31 renal 80.6% | TK-10 renal 107% | ACHN renal 103% | CAKI-1 renal 110% | A498 renal 95.9% | CCRF-CEM leukemia 101% | MOLT-4 leukemia 102%

NC(N)=NC(N)=NCCCc1ccco1
inactive: HT29 colon 94.4% | SNB-75 CNS 111% | SNB-19 CNS 103% | U251 CNS 101% | PC-3 prostate 103% | SK-MEL-5 melanoma 101% | UACC-62 melanoma 113% | LOX IMVI melanoma 97.1% | SK-MEL-28 melanoma 98.8% | SK-MEL-2 melanoma 96.1% | EKVX NSCLC 113% | SN12C renal 108% | UO-31 renal 102% | TK-10 renal 86.2% | ACHN renal 107% | CAKI-1 renal 96.4% | A498 renal 118% | CCRF-CEM leukemia 101% | MOLT-4 leukemia 93.2%

COc1ccc2c(c1)c(C(=O)c1nc(-c3cn(C)c4ccccc34)no1)cn2C
inactive: HT29 colon 88.8% | SNB-75 CNS 108% | SNB-19 CNS 92.8% | U251 CNS 101% | PC-3 prostate 83.8% | SK-MEL-5 melanoma 82.2% | UACC-62 melanoma 76.6% | LOX IMVI melanoma 103% | SK-MEL-28 melanoma 93.4% | SK-MEL-2 melanoma 101% | EKVX NSCLC 103% | SN12C renal 89.5% | UO-31 renal 77.2% | TK-10 renal 91.7% | ACHN renal 95.9% | CAKI-1 renal 94.1% | A498 renal 87.7% | CCRF-CEM leukemia 87.9% | MOLT-4 leukemia 94.2%

CCOC(=O)c1c(-c2ccc(OC)cc2)c(C#N)c2c(C#N)c(N)nn2c1N
active: HT29 colon 6.58% | SK-MEL-2 melanoma 3.6% | A498 renal -7.96% | CCRF-CEM leukemia 5.96%
inactive: SNB-75 CNS 43.4% | SNB-19 CNS 31.2% | U251 CNS 15.8% | PC-3 prostate 40% | SK-MEL-5 melanoma 19.3% | UACC-62 melanoma 13.1% | LOX IMVI melanoma 28.3% | SK-MEL-28 melanoma 44.8% | EKVX NSCLC 41.1% | SN12C renal 40.8% | UO-31 renal 47.6% | TK-10 renal 57.7% | ACHN renal 53.3% | CAKI-1 renal 39.8% | MOLT-4 leukemia 10%

COc1ccc2c(c1)c(-c1nc(-c3c[nH]c4c(Cl)nccc34)cs1)cn2C
inactive: HT29 colon 84% | SNB-75 CNS 82.9% | SNB-19 CNS 105% | U251 CNS 86.5% | PC-3 prostate 72.6% | SK-MEL-5 melanoma 45.4% | UACC-62 melanoma 87.8% | LOX IMVI melanoma 80% | SK-MEL-28 melanoma 105% | SK-MEL-2 melanoma 108% | EKVX NSCLC 34.8% | SN12C renal 95.9% | UO-31 renal 90.8% | TK-10 renal 35.7% | ACHN renal 85.4% | CAKI-1 renal 98.7% | A498 renal 94.7% | CCRF-CEM leukemia 93.7% | MOLT-4 leukemia 85%

O=C1c2cccc3cccc(c23)C(=O)N1N1C(=O)c2cccc3c(N4CCNCC4)ccc(c23)C1=O
inactive: HT29 colon 87.3% | SNB-75 CNS 92.2% | SNB-19 CNS 88.5% | U251 CNS 86.3% | PC-3 prostate 85.1% | SK-MEL-5 melanoma 92.8% | UACC-62 melanoma 95.7% | LOX IMVI melanoma 86.5% | SK-MEL-28 melanoma 109% | SK-MEL-2 melanoma 101% | EKVX NSCLC 97.9% | SN12C renal 89.8% | UO-31 renal 71.6% | TK-10 renal 113% | ACHN renal 87.8% | CAKI-1 renal 92.4% | A498 renal 75.1% | CCRF-CEM leukemia 19.5% | MOLT-4 leukemia 61.5%

CC/C=C\C/C=C\C[C@H](O)C/C=C1/C(=O)C=C[C@@H]1C/C=C\CCCC(=O)OC
active: HT29 colon -25.4% | U251 CNS -73.3% | PC-3 prostate -36.6% | SK-MEL-5 melanoma -94.9% | UACC-62 melanoma -56% | LOX IMVI melanoma -80.5% | SK-MEL-28 melanoma -38% | SK-MEL-2 melanoma -16.9% | SN12C renal -29.2% | UO-31 renal -83.3% | TK-10 renal 5.09% | ACHN renal -75.9% | CAKI-1 renal -1.75% | CCRF-CEM leukemia -11.7% | MOLT-4 leukemia -10.5%
inactive: SNB-75 CNS 53.3% | SNB-19 CNS 20.2% | EKVX NSCLC 24.8% | A498 renal 21.9%

COc1ccc(C/C(C)=C(\c2ccc(O)cc2)c2ccc(OCCCN(C)C)cc2)cc1
inactive: HT29 colon 77.6% | SNB-75 CNS 84.1% | SNB-19 CNS 100% | U251 CNS 80.5% | PC-3 prostate 83.4% | SK-MEL-5 melanoma 98.4% | UACC-62 melanoma 108% | LOX IMVI melanoma 88.9% | SK-MEL-28 melanoma 112% | SK-MEL-2 melanoma 88.4% | EKVX NSCLC 98.2% | SN12C renal 93.3% | UO-31 renal 77.7% | TK-10 renal 86.9% | ACHN renal 109% | CAKI-1 renal 107% | A498 renal 101% | CCRF-CEM leukemia 73.9% | MOLT-4 leukemia 68.8%

COc1cc(NS(=O)(=O)C(C)C)cc(-c2cc(-c3ccc(N4CCNCC4)cc3)cnc2N)c1
inactive: HT29 colon 31.9% | SNB-75 CNS 53.7% | SNB-19 CNS 94.2% | U251 CNS 77.1% | PC-3 prostate 72% | SK-MEL-5 melanoma 102% | UACC-62 melanoma 110% | LOX IMVI melanoma 67.3% | SK-MEL-28 melanoma 107% | SK-MEL-2 melanoma 117% | EKVX NSCLC 109% | SN12C renal 64.6% | UO-31 renal 70% | TK-10 renal 115% | ACHN renal 93.2% | CAKI-1 renal 87.1% | A498 renal 75.3% | CCRF-CEM leukemia 66.7% | MOLT-4 leukemia 37.2%

COc1c(O)c(O)cc2c3c(oc12)CC(c1ccc2c(c1)OCO2)CC3=O (stereo not drawn)
active: UACC-62 melanoma 4.1%
inactive: HT29 colon 93.4% | SNB-75 CNS 84.5% | SNB-19 CNS 77.8% | U251 CNS 76.2% | PC-3 prostate 76.1% | SK-MEL-5 melanoma 31.4% | LOX IMVI melanoma 25.3% | SK-MEL-2 melanoma 69.6% | EKVX NSCLC 65.2% | SN12C renal 82.2% | UO-31 renal 44.7% | TK-10 renal 101% | ACHN renal 29.7% | CAKI-1 renal 72% | A498 renal 97.9% | CCRF-CEM leukemia 56.7% | MOLT-4 leukemia 43.5%

Cc1n(Cc2ccc3ccccc3c2)c(Cl)c(Cl)[n+]1Cc1ccc2ccccc2c1
active: SNB-75 CNS -1.79% | SK-MEL-5 melanoma -79.4% | UACC-62 melanoma -40.3%
inactive: HT29 colon 19.2% | SNB-19 CNS 23.3% | U251 CNS 19.8% | PC-3 prostate 12.2% | LOX IMVI melanoma 27.8% | SK-MEL-28 melanoma 26.6% | SK-MEL-2 melanoma 25.5% | EKVX NSCLC 51.1% | SN12C renal 30.7% | UO-31 renal 72.1% | TK-10 renal 52.5% | ACHN renal 80.8% | A498 renal 40.3% | CCRF-CEM leukemia 14% | MOLT-4 leukemia 25.4%

N=C(N)c1ccc(-c2ccc(-c3ccc(F)cc3)s2)nc1
inactive: SNB-75 CNS 100% | SNB-19 CNS 80.1% | U251 CNS 22.3% | PC-3 prostate 65.3% | SK-MEL-5 melanoma 77% | UACC-62 melanoma 95.9% | LOX IMVI melanoma 18.6% | SK-MEL-28 melanoma 102% | SK-MEL-2 melanoma 101% | EKVX NSCLC 79.3% | SN12C renal 75.3% | UO-31 renal 74.1% | TK-10 renal 108% | ACHN renal 76% | CAKI-1 renal 65.4% | A498 renal 79% | CCRF-CEM leukemia 47.8% | MOLT-4 leukemia 26.3%
active: HT29 colon 8.67%
